The panel holds about 83,000 compounds, 20% with a hit somewhere; the sample as a whole holds those more often.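 Values shown are percent growth following 48 h exposure of cells in 96-well plates to a single concentration of compound; below 10 was considered active.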 A number with no mark means an inactive call. The source made the active and inactive calls.

What all share (experiment): NCI-60 one-dose screen, 48 h (100 = growth as untreated, 0 = no growth, -100 = all killed)
One assay relates to NCI-H226 lung. The note with it: 10 µM unless noted.
The subject of the next assay is NCI-H322M lung. The settings on record: 10 µM unless noted.
The next assay concerns HOP-62 NSCLC. The note with it: 10 µM unless noted.
The subject of another assay is K-562 leukemia. The note with it: 10 µM unless noted.
The next assay has as its system SF-295 CNS. The note with it: 10 µM unless noted.
For another assay, the system named is HCT-15 colon. The settings on record: 10 µM.
Another assay has as its system SNB-19 CNS. The note with it: 10 µM unless noted.
The test system of another assay is SK-MEL-5 melanoma. The note with it: 10 µM unless noted.
The subject of another assay is LOX IMVI melanoma. The settings on record: 10 µM unless noted.
The next assay relates to TK-10 renal. The settings on record: 10 µM unless noted.
The subject of a further assay is MOLT-4 leukemia. The note with it: 10 µM.
Another assay concerns SR leukemia. The settings on record: 10 µM.
Another assay concerns IGROV1 ovarian. The settings on record: 10 µM.
The subject of a further assay is HCC-2998 colon. The settings on record: 10 µM unless noted.
In another assay the test system is EKVX NSCLC. The settings on record: 10 µM unless noted.
A further assay concerns RPMI-8226 leukemia. The note with it: 10 µM unless noted.
In another assay the test system is CCRF-CEM leukemia. The settings on record: 10 µM unless noted.
The subject of a further assay is NCI-H522 lung. The settings on record: 10 µM unless noted.

Regarding `c1ccc([As]=[As]c2ccccc2)cc1` (stereo unspecified), the growth with NCI-H226 lung is 5.17% (active); in the assay on NCI-H322M lung, -40.5% (active); in the assay on HOP-62 NSCLC, -54.4% (active); with K-562 leukemia, -60.2% (active); in the assay with SF-295 CNS it was 43.8%; with HCT-15 colon it was -86.2% (active). Besides, the growth with SNB-19 CNS was 20.5%; in the assay with SK-MEL-5 melanoma, -70.5% (active); with LOX IMVI melanoma, -74.5% (active); in the assay with TK-10 renal, -86% (active); in the assay with MOLT-4 leukemia it was -49.1% (active); with SR leukemia, -47.5% (active). In addition, the growth with IGROV1 ovarian was -84.1% (active); with HCC-2998 colon, 0.927% (active).
With `C[C@]12CC[C@H]3[C@@H](C[C@@H]4N=C(c5ccc(O)cc5)S[C@@]45C[C@H](O)CC[C@]35C)[C@@H]1CC[C@@H]2O`, the growth in the assay with NCI-H226 lung was 110%; in the assay with NCI-H322M lung, 92.8%; with HOP-62 NSCLC it was 46.7%; in the assay with K-562 leukemia it was 13.9%; with SF-295 CNS it was -36.2% (active); in the assay on HCT-15 colon it was 29.5%. The growth is 71% in the assay with SNB-19 CNS; 25.4% in the assay with LOX IMVI melanoma; 63.6% in the assay on EKVX NSCLC; 89.3% in the assay with TK-10 renal; -23.2% (active) in the assay with MOLT-4 leukemia; 5.95% (active) in the assay on SR leukemia. Besides, the growth in the assay on RPMI-8226 leukemia is -36.9% (active); in the assay on IGROV1 ovarian, 80.7%; in the assay with HCC-2998 colon, 95.3%.
With `COC(C)(C)CCC[C@H](C)C/C=C/C(C)=C/C(=O)OC(C)C`, the growth with NCI-H226 lung is 103%; with NCI-H322M lung, 108%; in the assay on HOP-62 NSCLC it was 107%; in the assay on K-562 leukemia, 85.3%; in the assay with SF-295 CNS, 98.2%; with HCT-15 colon, 101%. Further, the growth with SNB-19 CNS was 109%; in the assay with LOX IMVI melanoma, 92.9%; in the assay with EKVX NSCLC, 78.1%; with TK-10 renal it was 96.5%; with CCRF-CEM leukemia, 78%; with MOLT-4 leukemia it was 90%. In addition, the growth is 62.9% with RPMI-8226 leukemia, 99.7% with IGROV1 ovarian and 101% in the assay with HCC-2998 colon.
Consider `C=CC(=O)NC(O)C(Cl)(Cl)Cl` (stereo unspecified), for which the growth in the assay with NCI-H226 lung is 112%; with NCI-H322M lung, 85%; in the assay with HOP-62 NSCLC, 104%; in the assay with K-562 leukemia, 97.1%; in the assay with SF-295 CNS, 95.6%; in the assay with HCT-15 colon, 97.1%. For the same molecule, the growth in the assay on SNB-19 CNS was 105%; with TK-10 renal, 95.9%; in the assay with MOLT-4 leukemia, 83.8%; in the assay with SR leukemia it was 90.8%; in the assay with RPMI-8226 leukemia it was 102%; in the assay with IGROV1 ovarian, 98.1%.
For `CC(=O)N1N=C(c2ccccc2)CC1c1sc(N(CCCl)CCCl)nc1Cl` (stereo unspecified), the growth with NCI-H226 lung is 89.1%; in the assay with NCI-H322M lung, 90.6%; in the assay with HOP-62 NSCLC it was 90%; in the assay with K-562 leukemia, 80%; in the assay with SF-295 CNS it was 92.5%; in the assay with HCT-15 colon, 94.8%. The growth with SNB-19 CNS was 86.1%; with SK-MEL-5 melanoma it was 99.1%; in the assay on LOX IMVI melanoma, 103%; in the assay on EKVX NSCLC, 90.9%; in the assay on TK-10 renal it was 108%; in the assay with MOLT-4 leukemia, 86.7%. Further, the growth in the assay with SR leukemia is 86.4%; in the assay with IGROV1 ovarian it was 101%; in the assay on HCC-2998 colon it was 96.4%.
As for `O=[N+]([O-])c1ccc(F)c([N+](=O)[O-])c1F`, the growth is 100% in the assay with NCI-H226 lung; 91.7% with NCI-H322M lung; 106% with HOP-62 NSCLC; 95.3% in the assay on NCI-H522 lung; 11.1% in the assay on K-562 leukemia; 104% in the assay on SF-295 CNS. Moreover, the growth was 116% with HCT-15 colon; 115% in the assay on SNB-19 CNS; 103% with SK-MEL-5 melanoma; 100% in the assay with EKVX NSCLC; 99.9% with TK-10 renal; 61.7% in the assay on CCRF-CEM leukemia. The growth with MOLT-4 leukemia is 58%; in the assay with SR leukemia, 8.94% (active); in the assay on RPMI-8226 leukemia, 93.5%; in the assay with HCC-2998 colon, 105%.
For `CC(/C=N/N=C(N)N)=N\N=C(N)N`, the growth in the assay on NCI-H226 lung is 95.8%; in the assay with NCI-H322M lung, 10%; in the assay on HOP-62 NSCLC, 64.2%; in the assay with NCI-H522 lung, 61.5%; in the assay on K-562 leukemia it was 56.1%; in the assay on SF-295 CNS, 85.5%. Further, the growth was 100% in the assay with HCT-15 colon; 78.1% in the assay with SNB-19 CNS; 137% with SK-MEL-5 melanoma; 67% with LOX IMVI melanoma; 89.8% with EKVX NSCLC; 62% with TK-10 renal. For the same molecule, the figures for the growth in the assay on MOLT-4 leukemia, in the assay on SR leukemia and in the assay on RPMI-8226 leukemia were 98.6%, 70.1% and 74.3%, respectively.
On to `CCCCCCCC(=O)OCC/C=C/C1OC1C1OC(=O)/C=C\C=C\c2nc(oc2C)/C=C(/C)CCC2OC2C1OC(=O)NC(C)=O` (stereo unspecified), for which the growth with NCI-H226 lung is -37.5% (active); in the assay on NCI-H322M lung it was 15.6%; in the assay with HOP-62 NSCLC, -11.6% (active); with NCI-H522 lung it was -80.3% (active); with SF-295 CNS, -37.6% (active); in the assay on HCT-15 colon, -5.6% (active). For the same molecule, the growth is -56.8% (active) in the assay on SNB-19 CNS; -93.8% (active) in the assay with SK-MEL-5 melanoma; -5.8% (active) with EKVX NSCLC; 1.86% (active) with TK-10 renal; -10.2% (active) with IGROV1 ovarian; -92.8% (active) in the assay with HCC-2998 colon.
With `CC1(C)N=C(N)N=C(N)N1c1ccc(OCCCCNC(=O)Nc2cccc(S(=O)(=O)F)c2)c(Cl)c1`, the growth in the assay with NCI-H226 lung was 69.4%; in the assay with NCI-H322M lung it was 57.6%; in the assay with HOP-62 NSCLC, 62.8%; with K-562 leukemia it was 17.7%; in the assay on HCT-15 colon, 90.3%; in the assay on SNB-19 CNS, 45.7%. For the same molecule, the growth in the assay with LOX IMVI melanoma is 13.7%; in the assay with TK-10 renal it was 62%; in the assay with CCRF-CEM leukemia it was 23.6%; in the assay with MOLT-4 leukemia, 37.6%; with SR leukemia, 45.8%; in the assay with RPMI-8226 leukemia, 38.1%. Moreover, the growth in the assay on IGROV1 ovarian is 37.9%; in the assay on HCC-2998 colon it was 50.8%.
With `CC1(C)N=C(N)N=C(N)N1c1ccc(OCCCCNC(=O)c2ccc(S(=O)(=O)F)cc2)c(Cl)c1`, the growth with NCI-H226 lung is 117%; in the assay on NCI-H322M lung, 55.5%; in the assay with HOP-62 NSCLC, 102%; in the assay with K-562 leukemia, 16.2%; with HCT-15 colon it was 94.9%; with SNB-19 CNS it was 103%. For the same molecule, the growth in the assay on SK-MEL-5 melanoma is 51.4%; in the assay with TK-10 renal it was 57.9%; in the assay on CCRF-CEM leukemia, 31%; in the assay on MOLT-4 leukemia, 57.9%; with RPMI-8226 leukemia, 89.9%; in the assay with IGROV1 ovarian it was 33.7%. Further, in the assay on HCC-2998 colon, the growth is 83.1%.

The record behind these values is PubChem BioAssay (NCI).
